Source: PubChem (National Center for Advancing Translational Sciences (NCATS))
Pf growth 96h = Primary qHTS for delayed death inhibitors of the malarial parasite plastid, 96 hour incubation | 320,000 compounds, 6.9% hits | P. falciparum luciferase reporter growth, 96 h | Potency, µM (doses to about 28.7 µM), without a hit: top-dose activity change, negative = inhibition, actives largely listed as inhibitors; active = well fitted inhibition curve with a large enough effect; inconclusive = small, poorly fitted or top-dose-only effect, or another doubt; inactive = no such curve, though single readings can be large or run the other way; also: potency is read from the fitted curve at half-maximal effect; % is scaled to controls: 0 for no effect and ±100 for the full control effect
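Two-generation exposure (96 h) targets delayed-death phenotype. Reporter parasites carrying integrated firefly luciferase, in red cells at 2% hematocrit and 0.05% parasitemia final, kept at 37 C, 5% CO2; luminescence loss indicates inhibition.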
NS1 function inh = qHTS Assay for Inhibitors of Influenza NS1 Protein Function; Potency, µM (top dose mostly 46.1 µM), for inactives: at the top dose activity, positive = more growth; 270,000 compounds, 0.4% hits; also: potency is read from the fitted curve at half-maximal effect; actives are rising curves; nearly all actives have a fitted effect of over 50% in size
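In this qHTS, NS1 from influenza A is expressed in budding yeast, where it slows growth. Cells are switched from glucose to 2% galactose medium (pH 6.0, -URA), treated with compound, and growth recovery is read at OD600.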
SARS PLP yeast = qHTS of Yeast-based Assay for SARS-CoV PLP | S. cerevisiae expressing SARS-CoV PLpro, growth rescue | Potency, µM (series often up to 32.9 µM), without a hit: at the highest dose activity, positive = growth rescue, most hits filed as activators | 330,000 compounds, 0.19% hits; also: potency is read from the fitted curve at half-maximal effect; 0% is about no effect; nearly all actives have a fitted effect of over 55% in size
CHX counter = Cycloheximide Counterscreen for Small Molecule Inhibitors of Shiga Toxin; cell reporter, cycloheximide protein synthesis inhibition counterscreen; max response, %; 300,000 compounds, 12% hits; AID 2314, 2010; in the data active = max response mostly above about 13%, no sharp cut-off; inactive = mostly below about 14%; also: read at 38.3 µM for the half of the compounds with a filed dose; 0% is about no effect
Shiga toxin inh = A qHTS for Small Molecule Inhibitors of Shiga Toxin. 290,000 compounds, 9.2% hits. inhibition, % at 38.7 µM. AID 2315, 2010. Vero cells, Shiga toxin protein synthesis inhibition reporter; in the data active = inhibition mostly above about 28%, no sharp cut-off; inactive = mostly below about 43%; also: 0% is about no effect
Pf growth 48h = Primary qHTS for delayed death inhibitors of the malarial parasite plastid, 48 hour incubation | P. falciparum luciferase growth in erythrocytes, 48 h | Potency, µM (titrated, usually from 28.7 µM), for inactives: at the top dose activity change, negative = inhibition, most hits filed as inhibitors | 310,000 compounds, 5.9% hits; active = well fitted inhibition curve with a large enough effect; inconclusive = small, poorly fitted or top-dose-only effect, or another doubt; inactive = no such curve, though single readings can be large or run the other way; also: potency is read from the fitted curve at half-maximal effect; % is scaled to controls: 0 for no effect and ±100 for the full control effect
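Here the parasites carry a stable luciferase gene and grow inside erythrocytes in Albumax-based RPMI medium with compound for one erythrocytic cycle. Activity is scored as loss of luminescent signal.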
* = called active by the depositor. A selection: hits, their analogues and other compounds. The true share with any hit is near 21%. Unless noted, calls follow the shape of the full dose curve.

How did COC(=O)c1nn(-c2nc(-c3cccc(OC)c3)cc(C(F)(F)F)n2)cc1[N+](=O)[O-] do in these assays?
Pf growth 96h: inconclusive; SARS PLP yeast: 0%; CHX counter: -6; Shiga toxin inh: 3; Pf growth 48h: -6%

What do the screens show for `O=C(C1CCN(Cc2ccc(OCc3ccccc3)cc2)CC1)N1CCCC1`?
NS1 function inh: -33%; SARS PLP yeast: -13%; CHX counter: 27*; Shiga toxin inh: 38; Pf growth 48h: -10%

What do the screens show for `Cc1ccccc1C(=O)Oc1ccc(-c2csnn2)cc1`?
Pf growth 96h: 49%; NS1 function inh: -7%; SARS PLP yeast: -1%; CHX counter: 22*; Shiga toxin inh: 21; Pf growth 48h: 51%

What do the screens show for `CCOc1ccc(Nc2nc(N)nc(CCl)n2)cc1`?
Pf growth 96h: inconclusive; NS1 function inh: 5%; SARS PLP yeast: -1%; CHX counter: 43*; Shiga toxin inh: 59*; Pf growth 48h: inconclusive

How did C=Cn1cc[n+](CC(=O)c2ccc(-c3ccccc3)cc2)c1 do in these assays?
Pf growth 96h: inconclusive; NS1 function inh: -10%; SARS PLP yeast: -2%; CHX counter: -1; Pf growth 48h: 1.5µM*

What do the screens show for `O=C(Cn1nc(-c2ccccc2)c2ccccc2c1=O)NN1CCOCC1`?
Pf growth 96h: 0%; NS1 function inh: -2%; SARS PLP yeast: 1%; CHX counter: -3; Shiga toxin inh: -6; Pf growth 48h: 15µM*

Results for CCC(NC(=O)Cc1c(C)c2cc3c(cc2oc1=O)OC(C)(C)CC3)C(=O)O (stereo unspecified) ?
Pf growth 96h: 267%; NS1 function inh: -1%; SARS PLP yeast: -1%; CHX counter: 21*; Shiga toxin inh: 23; Pf growth 48h: 167%

Results for Cc1cc2c(cc1S(=O)(=O)Nc1cccc(F)c1)n(C)c(=O)c(=O)n2C ?
Pf growth 96h: inconclusive; NS1 function inh: 12%; SARS PLP yeast: 0%; CHX counter: 1; Shiga toxin inh: 2; Pf growth 48h: 19%

What do the screens show for `COCCN(C(=O)c1snc(C(N)=O)c1N)C(C(=O)NC1CCCCC1)c1ccc(OC)c(OC)c1` (stereo unspecified)?
Pf growth 96h: 99%; NS1 function inh: 10%; SARS PLP yeast: 14%; CHX counter: -3; Shiga toxin inh: -6; Pf growth 48h: -30%

Results for CN(C)c1ccc(-c2ccc3c(=O)c4ccccc4n(C)c3c2)cn1 ?
Pf growth 96h: 129%; NS1 function inh: -42%; SARS PLP yeast: -4%; CHX counter: 58*; Shiga toxin inh: 87*; Pf growth 48h: 85%

How did COc1ccc(NC(=O)C2CCCN(CCCc3ccccc3)C2)cc1OCC(C)C (stereo unspecified) do in these assays?
Pf growth 96h: 68%; NS1 function inh: 30%; SARS PLP yeast: -4%; CHX counter: -3; Shiga toxin inh: -10; Pf growth 48h: inconclusive

How did CCC1CN(S(=O)(=O)c2ccc3c(c2)NC(=O)CC(=O)N3)c2cc(Cl)ccc2O1 (stereo unspecified) do in these assays?
Pf growth 96h: inconclusive; NS1 function inh: 12%; SARS PLP yeast: 3%; CHX counter: -3; Shiga toxin inh: -1; Pf growth 48h: 2.1µM*

Results for CCOC(=O)c1c(-c2ccco2)csc1NC(=O)COC(=O)c1cnc(C)cn1 ?
Pf growth 96h: 0%; SARS PLP yeast: -18%; Pf growth 48h: 1%

How did CCn1c(COc2cccc(OC)c2)nnc1SCC(=O)Nc1ccccc1C(=O)OC do in these assays?
NS1 function inh: -13%; SARS PLP yeast: inconclusive; CHX counter: -3; Shiga toxin inh: -15; Pf growth 48h: inconclusive

How did Oc1ccc(C2C(c3ccccc3)=NN=C(c3ccc(Cl)cc3)N2O)c(O)c1 (stereo unspecified) do in these assays?
Pf growth 96h: 2.6µM*; NS1 function inh: 18%; SARS PLP yeast: 13%; CHX counter: 2; Shiga toxin inh: -1; Pf growth 48h: inconclusive

Results for CCOCCCNC(=O)C1CCC(CNS(=O)(=O)c2cccc3nsnc23)CC1 (stereo unspecified) ?
Pf growth 96h: 3.7µM*; NS1 function inh: -5%; SARS PLP yeast: 5%; CHX counter: -2; Shiga toxin inh: 9; Pf growth 48h: 2%
